Test results taken from PubChem BioAssay (NCI).
The panel holds about 83,000 compounds, 20% with a hit somewhere; the sample as a whole holds those more often.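 Single-dose data. Exposure time 48 hours. Values below 10 considered active.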 A number with no mark means an inactive call. The source made the active and inactive calls.

Assays:
Test in all cases: NCI-60 one-dose screen, 48 h (100 = growth as untreated, 0 = no growth, -100 = all killed)
SK-MEL-2 melanoma = conditions: 10 µM unless noted
EKVX NSCLC = conditions: 10 µM unless noted
SN12C renal = conditions: 10 µM unless noted
UO-31 renal = conditions: 10 µM unless noted
TK-10 renal = conditions: 10 µM unless noted
ACHN renal = conditions: 10 µM unless noted
CAKI-1 renal = conditions: 10 µM unless noted
CCRF-CEM leukemia = conditions: 10 µM unless noted
MOLT-4 leukemia = conditions: 10 µM unless noted
SR leukemia = conditions: 10 µM unless noted
RPMI-8226 leukemia = conditions: 10 µM
OVCAR-8 ovarian = conditions: 10 µM unless noted
OVCAR-5 ovarian = conditions: 10 µM unless noted
IGROV1 ovarian = conditions: 10 µM unless noted
OVCAR-3 ovarian = conditions: 10 µM unless noted
HS 578T breast = conditions: 10 µM unless noted
A498 renal = conditions: 10 µM unless noted
OVCAR-4 ovarian = conditions: 10 µM unless noted
SK-OV-3 ovarian = conditions: 10 µM
NCI/ADR-RES ovarian = conditions: 10 µM unless noted

SMILES | growth (SK-MEL-2 melanoma) | growth (EKVX NSCLC) | growth (SN12C renal) | growth (UO-31 renal) | growth (TK-10 renal) | growth (ACHN renal) | growth (CAKI-1 renal) | growth (CCRF-CEM leukemia) | growth (MOLT-4 leukemia) | growth (SR leukemia) | growth (RPMI-8226 leukemia) | growth (OVCAR-8 ovarian) | growth (OVCAR-5 ovarian) | growth (IGROV1 ovarian) | growth (OVCAR-3 ovarian) | growth (HS 578T breast) | growth (A498 renal) | growth (OVCAR-4 ovarian) [%] | growth (SK-OV-3 ovarian) [%] | growth (NCI/ADR-RES ovarian)
O=c1oc2ccccc2cc1-c1csc(N=Nc2c(O)[nH]c3ccc(Cl)cc23)n1 | 107% | 103% | 100% | 98.2% | 106% | 101% | 94.9% | 94.2% | 105% | 102% | 105% | 96.3% | 96.2% | 107% | 107% | 105% | – | – | – | –
CN(C)C(=S)SCN1C(=O)c2ccc([N+](=O)[O-])cc2S1(=O)=O | 112% | 93.7% | 93.1% | 83.1% | 108% | – | 96% | 50.6% | 91.6% | 75.8% | – | 98.5% | – | 104% | 99.3% | 93% | 92.6% | 103 | 107 | 96.4%
Cc1cccc2c(=O)c3c(sc12)c(NCCNCCO)nc1ccccc13 | 79.3% | 41.6% | 33.4% | 29.6% | 34.9% | -19.2% (active) | 22.1% | 13.7% | -31.1% (active) | -44.1% (active) | -34.2% (active) | 34% | 64.9% | 16.1% | 45.1% | 54.5% | – | – | – | 45.1%
COc1ccc(OC)c(/C=C2\Oc3cc(O)ccc3C2=O)c1 | 98.6% | 91.4% | 85.8% | 60.3% | 103% | 68.3% | 93.7% | 96.1% | 100% | 75.7% | 92.2% | 85.6% | 101% | 89.3% | 95.8% | 80.8% | – | – | – | 92.9%
COC(=O)c1c2c(c(C)[n+]([O-])c1C)C(=O)C=C(NCc1ccc(F)cc1)C2=O | -31.3% (active) | -57% (active) | -88.8% (active) | -21% (active) | 13.6% | -45.2% (active) | -0.887% (active) | 4.77% (active) | -35.2% (active) | 2.14% (active) | -20.9% (active) | 2.54% (active) | -68.8% (active) | -59.4% (active) | -35.9% (active) | -16.6% (active) | – | – | – | -16.7% (active)
O=S(=O)(Nc1ccc(Cl)c(Cl)c1)c1ccc(-c2cnc(C3CC3)o2)cc1 | 37.4% | 33.8% | 41.2% | 44% | 51.3% | 45.1% | 35.9% | 18.9% | 32.4% | 43.7% | 24.6% | 33.3% | 34.2% | 27% | -17.8% (active) | -18.5% (active) | – | – | – | 5.86% (active)
NS(=O)(=O)c1ccc(C(=O)N/N=C(\CS(=O)(=O)c2ccccc2)c2cc3cc(Br)ccc3o2)cc1 | 100% | 103% | 89% | 101% | 107% | 99.3% | 89.9% | 118% | 137% | 127% | 98.3% | 75.2% | 99.8% | 92.5% | 94.5% | 80.7% | – | – | – | 98%
O=C1c2c(c3c4cc(Br)ccc4[nH]c3c3ccc4ccccc4c23)C(=O)N1O | 106% | 87.3% | 92.2% | 101% | 117% | 73.3% | 69.6% | 54.1% | 68.5% | – | 58.9% | 84.1% | 111% | 70.2% | 107% | 117% | – | – | – | 98.1%
COc1cc(C2C3=C(COC3=O)N(CCO)c3cc4c(cc32)OCO4)cc(OC)c1O (centres undefined) | 25% | 57.2% | 52.7% | 57.9% | – | 37.9% | 60.4% | 28.6% | 47.6% | 21.5% | 21.8% | 42.8% | 72% | 36% | -25.9% (active) | 3.31% (active) | -2.62% (active) | 48.3 | 31.8 | 73.3%
CCCCCCCC/C=C\CCCCCCCCOc1cccc(CC(=O)NCC[N+]2(C)CCCCC2)c1 | 91.8% | 78.7% | 47.8% | 86.8% | 76.8% | 94.7% | 70.3% | 38.5% | 57% | – | 67.1% | 74.3% | 39.6% | -37% (active) | 89.9% | 73.9% | – | 66.3 | – | 102%
O=C(O)c1ccccc1Oc1cc(-c2ccco2)nc(OCCBr)n1 | 111% | 94.5% | 94.7% | 86.6% | 103% | – | 90.7% | 87.1% | 98.5% | 102% | 123% | 103% | – | 106% | 105% | 98.1% | 99.3% | 98.5 | 103 | –
O=C1/C(=C/c2ccc([N+](=O)[O-])cc2)Oc2ccc(O)cc21 | 104% | 91.9% | 85.8% | 70.4% | 17.8% | 82.3% | 5.52% (active) | 72.5% | 18.7% | 43% | – | 90.7% | -9.84% (active) | 18% | 16.7% | 97.2% | – | 39.7 | – | 89%
COc1ccc(NS(=O)(=O)c2ccc(-c3cnc(C4CC4)o3)cc2)cc1 | 46.6% | 69.9% | 81.5% | 69.8% | 79.8% | 80.6% | 48.3% | 76.2% | 48.6% | 40.8% | 74.9% | 81.5% | 78.6% | 62.8% | 27.4% | 42.4% | – | – | – | 30.3%
CCCN1CCN(c2ccc3nc(-c4ccc5nc(-c6ccc(C(F)(F)F)cc6)[nH]c5c4)[nH]c3c2)CC1 | 7.45% (active) | -34.3% (active) | -69.2% (active) | 79.7% | -13% (active) | -99.9% (active) | 59% | -21.1% (active) | -38.6% (active) | -35.5% (active) | -29.9% (active) | -38% (active) | -25% (active) | -83.5% (active) | -96.9% (active) | 4.6% (active) | – | – | – | 74%
NC(=O)c1cccc(-n2ccc3cc(NC(=O)Nc4ccc(Cl)c(Cl)c4)ccc32)n1 | 88.3% | 68.3% | 86.8% | 95.5% | 80.7% | 74.5% | 57.6% | 59.2% | 50.7% | 45.5% | – | 80.9% | 106% | 87.9% | 82.9% | 58.5% | – | 68.2 | – | 91.8%
Cc1cccc2c(=O)c3c(sc12)c(NCCCN)nc1ccccc13 | 89.2% | 40.6% | 22.1% | 19.6% | 29% | -82.9% (active) | 4.76% (active) | 2.89% (active) | -18.3% (active) | – | – | 27.3% | 51.7% | -24.1% (active) | 39.4% | 24.6% | – | – | – | 24%
COc1cc2oc(-c3ccc(O)cc3)cc(=O)c2c(O)c1I | 103% | 87.8% | 100% | 93% | 109% | 98.7% | 96.6% | 94.9% | 111% | 79.3% | 87.1% | 96.3% | 104% | 114% | 117% | 103% | – | – | – | 98%
COC(=O)c1c2c(c(C)[n+]([O-])c1C)C(=O)C=C(NCc1cccc(Cl)c1)C2=O | -32.8% (active) | -57.3% (active) | -90.7% (active) | -18.5% (active) | 14.5% | -44.8% (active) | -14.3% (active) | -11.2% (active) | -34.8% (active) | 1.95% (active) | -31.9% (active) | -14.4% (active) | -87.2% (active) | -53.9% (active) | -35.7% (active) | -23.2% (active) | – | – | – | -12.7% (active)
